# Experimental data: PMC5836133, “The intracellular immune receptor Rx1 regulates the DNA-binding activity of a Golden2-like transcription factor”
# The full ranking holds about 16,000 sequences; the median of “e-score” is about -0.044, and the highest 2% start at about 0.38. The list comes from a sample in which the highest values are over-represented; it also holds similar and randomly drawn sequences.
# Target: T1, GST-NbGlk1(82-244) (Nicotiana benthamiana)
# T1 chain: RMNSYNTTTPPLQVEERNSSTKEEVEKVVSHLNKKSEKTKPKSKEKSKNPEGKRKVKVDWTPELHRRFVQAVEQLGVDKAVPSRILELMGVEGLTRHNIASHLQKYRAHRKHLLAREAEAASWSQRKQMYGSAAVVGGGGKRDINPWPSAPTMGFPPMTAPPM
# Assay: protein-binding microarray; NbGlk1 is a Golden2-like transcription factor of Nicotiana benthamiana; high values mean tight binding
# Conditions: protein: recombinant; tags: GST (pTH6838); dsDNA, one strand shown
row,Sequence,binding signal [E-score]
1,AATCTGTG,0.411 ± 0.0099
2,AGAGAGAT,0.241 ± 0.0533
3,AATCAACT,0.274 ± 0.00959
4,AATATATC,0.311 ± 0.00568
5,AATCCCTG,0.283 ± 0.0408
6,AATCAGTG,0.266 ± 0.0198
7,ATCCGTTA,0.315 ± 0.0322
8,AAAGAAAT,0.26 ± 0.02
9,AGATTCAG,0.238 ± 0.0658
10,AGATTTAT,0.261 ± 0.0998
11,AATTTCCG,0.257 ± 0.00588
12,AATAGATT,0.406 ± 0.0231
13,AGATATCT,0.48 ± 0.00495
14,ACCGCAAT,0.302 ± 0.00387
15,ATCCACTA,0.247 ± 0.0967
16,ACGTAATC,0.4759 ± 0.00151
17,ATCGCGAT,0.4239 ± 0.000981
18,ATCTGGAC,0.346 ± 0.0997
19,AACGTATA,0.225 ± 0.0359
20,ATCCTCGC,0.205 ± 0.0887
21,ACGAAATA,0.246 ± 0.0511
22,ACCAAGAT,0.289 ± 0.0649
23,AGATCGCC,0.353 ± 0.0264

row,Sequence,binding signal [E-score]
1,AAATCATT,0.223 ± 0.00449
2,ATCCGGGG,0.279 ± 0.0126
3,AACACGAT,0.237 ± 0.0225
4,ATATGCAT,0.219 ± 0.0814
5,ATCCTGTG,0.205 ± 0.0418
6,ATATTCAC,0.208 ± 0.132
7,AATATCCT,0.389 ± 0.005
8,AAATTTTA,0.24 ± 0.021
9,CAGATTCG,0.438 ± 0.0122
10,AGATCTGC,0.411 ± 0.029
11,AGAATCCC,0.433 ± 0.00879
12,ATATCATA,0.307 ± 0.0181
13,AGAAATCG,0.338 ± 0.0619
14,CAAATCTC,0.426 ± 0.0426
15,ATTCCGAG,0.275 ± 0.0409
16,ATATGAGA,0.231 ± 0.0943
17,AGATCCGC,0.34 ± 0.0528
18,ATATCAAA,0.228 ± 0.00678
19,AATATCTA,0.402 ± 0.018
20,AATCCTGT,0.371 ± 0.0247
21,ATGAAATC,0.4523 ± 0.00241
22,ATATGCAC,0.266 ± 0.0704
23,ATTCTCCG,0.338 ± 0.0548

row,Sequence,binding signal [E-score]
1,AATTACGT,0.26 ± 0.0756
2,ATTCGCTG,0.298 ± 0.0414
3,ATCCAGTG,0.221 ± 0.123
4,AATCGGCA,0.245 ± 0.0624
5,ATCCTGGC,0.244 ± 0.119
6,AGGGTAAT,0.262 ± 0.0657
7,ATTATATA,0.215 ± 0.115
8,ATATTTTG,0.274 ± 0.0771
9,CAGATCCA,0.23 ± 0.064
10,AATCAGGA,0.394 ± 0.0134
11,ACAAATCT,0.374 ± 0.0338
12,ATCTGGTA,0.238 ± 0.087
13,ATTTTCAG,0.282 ± 0.0614
14,ACGATTAC,0.407 ± 0.0433
15,AATATCAT,0.282 ± 0.0333
16,ACACAATC,0.39 ± 0.0203
17,AATCAGCG,0.312 ± 0.0496
18,AAATCCAT,0.422 ± 0.0113
19,AAGGATAT,0.387 ± 0.00749
20,ATGGTAAT,0.305 ± 0.00923
21,AAGGTAAT,0.217 ± 0.0574
22,ATCGGCAA,0.216 ± 0.00468
23,AATAAAAT,0.285 ± 0.0273

row,Sequence,binding signal [E-score]
1,AGATTTGA,0.327 ± 0.0876
2,ATATCGTA,0.364 ± 0.049
3,AGAATTTG,0.293 ± 0.0716
4,AATATTGA,0.222 ± 0.0953
5,ATCGTAAC,0.244 ± 0.00995
6,AATCGTTG,0.203 ± 0.0845
7,AGATCTTC,0.428 ± 0.0156
8,CAAGATTG,0.308 ± 0.0144
9,AAATATAA,0.208 ± 0.0739
10,ATCGTAAT,0.375 ± 0.0645
11,ATCGCACC,0.247 ± 0.126
12,ATATCGGC,0.354 ± 0.0162
13,AGCAATCC,0.412 ± 0.0143
14,ATTTCGGC,0.283 ± 0.0422
15,CACAATCG,0.268 ± 0.00572
16,ATCTCAAG,0.256 ± 0.0583
17,ATATCGAA,0.272 ± 0.135
18,AGATCCAA,0.262 ± 0.127
19,ATCTCTTG,0.379 ± 0.0245
20,ACGCGAAT,0.244 ± 0.0302
21,ATTTTCTC,0.316 ± 0.054
22,AACGTATC,0.322 ± 0.0281
23,ATCTCTTA,0.337 ± 0.015

row,Sequence,binding signal [E-score]
1,ATTGCGTA,0.367 ± 0.0361
2,AATATATG,0.252 ± 0.0059
3,AATCACAG,0.3111 ± 0.000659
4,ATCCTTTA,0.274 ± 0.0111
5,ATCTTCCA,0.319 ± 0.0516
6,AAATTCCC,0.294 ± 0.0591
7,ATCTTCTC,0.311 ± 0.013
8,AGATTTCA,0.467 ± 0.0101
9,ATCTTAAC,0.317 ± 0.00626
10,AATTTCGT,0.284 ± 0.0162
11,AATCCAAG,0.394 ± 0.00595
12,ATCCGCGC,0.215 ± 0.0363
13,ATACGAAT,0.352 ± 0.0554
14,AATCTTAC,0.375 ± 0.0424
15,CAATCAGC,0.22 ± 0.0614
16,AATCGAGC,0.207 ± 0.052
17,CAATCTCC,0.349 ± 0.0541
18,AAATCGTC,0.354 ± 0.0288
19,ATCTAAAA,0.244 ± 0.06
20,AGATTACC,0.459 ± 0.0174
